Bioassay records deposited in PubChem BioAssay by several laboratories.
NRP1-CendR mod = modulators of CendR peptide binding to human neuropilin-1; inhibition, % at 25 µM; O14786; AID 602438; FAM-RPARPAR peptide binding to NRP-1, fluorescence polarization; hit rate 0.85% among 360,000;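 active means inhibition or corrected inhibition above about 18%, plus a signal ratio from 0.5 to 1.5, limit read from the data, passing the limit was not always enough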
DNA FID counter = displaces DNA intercalator in HCV helicase counter-screen; DNA fluorescent intercalator displacement, fluorescence; inhibition, % at 7.9 µM; hit rate 0.17% among 290,000; in the data active means inhibition above about 37%;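 further: 0% = vehicle and 100% = reference compound; higher means more ethidium bromide displaced from hairpin DNA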
Glyco luc inh = N-linked glycosylation inhibition; reporter increase, % at 12.5 µM; hit rate 0.23% among 360,000; D54 ERlucT glycosylation luciferase reporter, 24 h; percent of 100 nM tunicamycin response;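 active means mean luciferase reporter signal, scaled so untreated is 0 and the glycosylation-blocking control 100, at or above a set limit in every replicate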;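 further: luciferase carries N-glycosylation sites so blocking glycosylation raises the light; 0% = median of neutral control wells and 100% = median of 100 nM tunicamycin wells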
RAD52 anneal inh = RAD52 (human) annealing inhibition. P43351. recombinant RAD52 DNA annealing, FRET fluorescence. inhibition, % at 18.7 µM. hit rate 0.46% among 360,000;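 active means every replicate showing at least 50% inhibition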
Target sequence (P43351 whole entry, looked up): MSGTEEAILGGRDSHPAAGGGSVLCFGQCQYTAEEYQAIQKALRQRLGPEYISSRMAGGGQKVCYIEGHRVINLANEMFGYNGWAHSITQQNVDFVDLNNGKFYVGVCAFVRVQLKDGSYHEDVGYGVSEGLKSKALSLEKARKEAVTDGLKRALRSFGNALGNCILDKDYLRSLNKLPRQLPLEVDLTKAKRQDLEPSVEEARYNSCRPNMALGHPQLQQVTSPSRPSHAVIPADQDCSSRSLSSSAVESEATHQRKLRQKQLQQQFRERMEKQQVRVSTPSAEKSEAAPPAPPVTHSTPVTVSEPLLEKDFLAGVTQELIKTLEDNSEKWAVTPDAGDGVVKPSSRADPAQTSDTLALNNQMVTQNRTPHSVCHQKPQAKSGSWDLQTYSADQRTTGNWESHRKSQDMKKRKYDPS
RAD54 inh = inhibitors of human RAD54 branch migration. Q92698. RAD54 Holliday junction branch migration, FAM/BHQ fluorescence. inhibition, % at 10.4 µM. hit rate 0.14% among 360,000. AID 602329;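 active means mean normalized replicate activity at least 40 and at least half of replicates scoring 40 or more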;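 further: 0% = median of neutral control wells and 100% = median of positive control wells; inhibitors cause a drop in the FAM fluorescence signal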
miR122 inh = miR-122 inhibition in Huh7 cells. activation (reporter increase), % at 12.5 µM. AID 602342. hit rate 0.3% among 340,000. Huh7 miR-122 Renilla luciferase sensor, 48 h; neutral wells = 0, positive control = 100;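 active means mean replicate activation score at least 90 and every replicate individually at or above 90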;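 further: higher luciferase means less miR-122 activity so hits act as miR-122 inhibitors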
DNA binder FP = DNA binding artifact in RAD52 counter-screen | shares compounds with RAD52 anneal inh | Salmon sperm DNA/acridine orange FP displacement | AC50, µM | AID 652128 | hit rate 8% among 1,000;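 active means fitted half-maximal concentration for signal loss at or below twice the highest dose tested, in every separate run, actives reach about 64 µM in these data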
The depositor's hits bear a star; i = inactive; nt = no result shown; [ ] = remark or other dose. The list is not random: actives were taken first. Their share in the collection is about 1.5%.

SMILES	NRP1-CendR mod	DNA FID counter	Glyco luc inh	RAD52 anneal inh	RAD54 inh	miR122 inh	DNA binder FP
CC(=O)c1cccc(Nc2cc(C)nc3c(C)cccc23)c1	-4.3	6.7	17.5	50.3*	nt	nt	i
CCOC(=O)c1c(CNc2ccncc2)n(C)c2cc(Br)c(O)cc12	0.6	7.9	4.4	64.2*	nt	nt	i
CCOc1ccc(NC(=O)c2ccc(N3CC4CC(C3)c3cccc(=O)n3C4)c(NC(=O)c3ccncc3)c2)cc1 (configuration not stated)	0.5	-63.5	-2.9	-20.9	-8.3	-3.2	nt
CC(=O)c1cccc(-c2cnc3c(NC=O)cc(-c4ccc(C(=O)N5CCOCC5)cc4)cn23)c1	-17.0	nt	-5.6	-33.8	7.3	-11.5	nt
CCNC(=O)C[C@H]1CC[C@H]2[C@@H](COC[C@@H](O)CN2Cc2ccc(Cl)c(Cl)c2)O1	nt	nt	nt	-7.0	-5.7	-0.3[16.7 µM]	nt
COc1cccc(CN2CCC3(CC2)CN(C(=O)C2CC2)[C@H](CO)c2c3c3ccc(OC)cc3n2C)c1	nt	nt	nt	17.6	nt	nt	nt
COc1ccc(S(=O)(=O)Nc2ccc3c(c2)C(=O)N([C@H](C)CO)C[C@H](C)[C@H](CN(C)C(=O)CCCN(C)C)OCCCC[C@H](C)O3)cc1	nt	nt	nt	12.1	-2.4	17.3[16.7 µM]	nt
CN1CCN(CCCNC(=O)c2cc3c(=O)n(C)c4ccccc4c3s2)CC1	-7.6	22.0	23.5	62.3*	63.5*	-14.7	i
CCc1cccc2c1Sc1ccccc1CC2N1CCNCC1 (configuration not stated)	4.0	nt	-5.5	55.4*	nt	nt	i
CCCC#Cc1ccc([C@H]2[C@H]3CN(Cc4cccnc4)CCCCN3[C@H]2CO)cc1	nt	nt	nt	6.4	-1.9	10.0[16.7 µM]	nt
Oc1ccc(C[C@H]2CNC(=S)N2CC2CCCN2C[C@H](Cc2ccc(O)cc2)N2C[C@H](Cc3ccc(O)cc3)N(CC3CCCCC3)C2=S)cc1 (some centres not stated)	-8.6	nt	-3.3	55.0*	-5.8	-16.1	i
Cc1cc(N2CCOCC2)nc2ccc(NC(=S)NC(C)C)cc12	-1.4	-3.1	2.6	52.8*	8.5	15.6	i
COc1cc(-c2nnc(SCC(=O)c3ccccc3)o2)cc(OC)c1OC	1.2	-24.8	1.5	-8.3	-4.0	nt	nt
CC(=O)N1CC2(C1)[C@@H](c1ccc(-c3ccccc3C)cc1)[C@@H](CO)N2C(=O)CC1CC1	nt	nt	nt	-15.2	nt	nt	nt
CC(C)N1CCc2c(sc(NC(=S)NC(=O)c3ccccc3)c2C#N)C1	133.9	-1.3	-3.2	54.0*	nt	nt	i
CO[C@@H]1CC[C@@H]2CCN(C)C(=O)[C@@H](C)CN(C)C(=O)c3cccc(C#N)c3OC[C@@H]1O2	nt	nt	nt	3.4	0.5	nt	nt
COc1cc2nc(Nc3ccc(C)c(Cl)c3)nc(N)c2cc1OC	-1.7	19.0	-6.3	73.1*	-3.9	nt	i
C[C@@H]1CN([C@H](C)CO)C(=O)c2cc(NS(=O)(=O)c3cn(C)cn3)ccc2O[C@H]1CN(C)CC1CCCCC1	nt	nt	nt	5.8	6.0	0.4[16.7 µM]	nt
CN1CCc2c(sc(N)c2C(=O)O)C1	4.6	7.1	1.3	74.1*	nt	nt	i
CN(C)CCN(C(=O)c1ccc2c(c1)CCCC2)c1nc2cc3c(cc2s1)OCCO3	19.7	22.2	-4.4	72.5*	3.9	nt	i
CCOC(=O)c1c(NC(=O)C(NCCN(C)C)c2ccccc2)sc2c1CCCC2 (configuration not stated)	6.8	26.7	4.7	63.5*	16.3	-6.4	i
NC[C@H](O)c1ccc(O)c(O)c1	10.8	nt	-0.1	69.8*	-4.5	-0.9	i
COc1cc2[nH]c(=O)c(C(=O)NCCCN3CCOCC3)c(O)c2cc1OC	-10.4	10.8	-3.3	66.8*	nt	nt	i
CCOc1cc(/C=C/c2cccc[n+]2C)ccc1O	4.2	-0.8	-1.0	72.2*	10.6	-2.6	i
CN1CCN(c2ccc(NC(=O)c3ccc(-c4ccccc4F)o3)cc2)CC1	0.4	nt	-5.3	10.3	24.2	nt	i
SMILES	NRP1-CendR mod	DNA FID counter	Glyco luc inh	RAD52 anneal inh	RAD54 inh	miR122 inh	DNA binder FP
CC(CC(=O)c1ccc(F)cc1)N1CCN(c2ccccc2)CC1 (configuration not stated)	-3.4	nt	1.6	79.7*	nt	nt	i
CN(C)CCCN(C(=O)c1ccc(C(=O)c2ccccc2)cc1)c1nc2cc3c(cc2s1)OCO3	-10.4	44.2*	-16.2	62.2*	36.9	-7.0	i
COc1cc2c(cc1OC)CN(c1nc(CN3CCCC3)nc3sc(C)c(C)c13)CC2	-7.7	6.9	-3.3	65.3*	nt	nt	i
COCC(=O)NC[C@@H]1CC[C@@H]2[C@@H](CN2S(=O)(=O)c2ccccc2[N+](=O)[O-])O1	nt	nt	nt	-15.3	nt	nt	nt
COc1ccc(CN(C)C[C@H]2OCCCC[C@H](C)Oc3ccc(NC(=O)NC(C)C)cc3C(=O)N([C@H](C)CO)C[C@H]2C)cc1	nt	nt	nt	6.8	8.5	-4.8[16.7 µM]	nt
C[C@@H]1CCCCO[C@H](CN(C)S(C)(=O)=O)[C@@H](C)CN([C@@H](C)CO)C(=O)c2cc(NC(=O)Nc3ccc(C(F)(F)F)cc3)ccc2O1	nt	nt	nt	2.1	0.5	-1.2[16.7 µM]	nt
COc1ccc2nc(NCCNC(=S)NCCCN3CCOCC3)c(C#N)cc2c1	-3.6	7.7	5.2	69.7*	nt	nt	i
CC(C)Nc1ccc(Nc2ccnc3cc4ccccc4cc23)cc1	7.0	72.7*	-6.9	99.0*	nt	nt	22.4µM*
CO[C@H]1CN(C)C(=O)c2ccc(NS(=O)(=O)c3ccc(-c4ccccc4)cc3)cc2OC[C@@H](C)NC[C@@H]1C	nt	nt	nt	29.4	nt	nt	nt
Cc1noc(C)c1S(=O)(=O)Nc1ccc2c(c1)CC(=O)N([C@@H](C)CO)C[C@H](C)[C@H](CN(C)C)O2	nt	nt	nt	-0.5	8.5	8.2[16.7 µM]	nt
Cc1ccc(S(=O)(=O)Nc2ccc3c(c2)C(=O)N([C@@H](C)CO)C[C@H](C)[C@@H](CN(C)C(=O)Nc2ccc(C(F)(F)F)cc2)OCCCC[C@H](C)O3)cc1	nt	nt	nt	-10.7	1.7	4.6[16.7 µM]	nt
CN(C)CCCNC(=S)N(CCN(C)C)Cc1cc2cc3c(cc2[nH]c1=O)OCCO3	-10.4	6.3	-0.9	83.9*	28.8	-4.8	i
O=C(C[C@@H]1CC[C@@H]2[C@H](COC[C@H](O)CN2Cc2ccncc2)O1)NCc1ccccc1Cl	nt	nt	nt	-3.1	1.2	7.7[16.7 µM]	nt
Cc1nc2ncnn2c(N2CCN(c3cccc(C(F)(F)F)c3)CC2)c1C	-1.4	-23.8	-2.4	nt	-5.0	-20.2	nt
Cc1noc(C)c1NC(=O)Nc1cccc2c1O[C@H](CN(C)Cc1ccc3c(c1)OCO3)[C@H](C)CN([C@@H](C)CO)C2=O	nt	nt	nt	1.4	-9.5	1.5[16.7 µM]	nt
C#CCOCCOCCOCCNc1nc(N2CCN(C(=O)[C@H](CCCN=C(N)N)n3cc(C(N)[C@@H](C)CC)nn3)CC2)nc(N2CCN(C(=O)[C@H](CCCCN)n3cc([C@@H](N)[C@H](C)CC)nn3)CC2)n1 (some centres not stated)	18.7	nt	-0.3	62.9*	3.8	-2.7	i
